# From PubChem BioAssay AID1159506 (National Center for Advancing Translational Sciences (NCATS), 2015)
# Over roughly 59,000 sequences, the read-out has its median near -0.00055; the lowest 2% begin near -2. This is one part of a sample in which the lowest values are shown more often than they occur.
# Assay: Identification of proteins required for the processing of the EWS-FLI1 nascent transcript;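 also: robust z of luciferase light less the median z of siRNAs with the same seed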
# Conditions: TC32 Ewing sarcoma NR0B1-luc vs CMV-luc (EWS-FLI1 target promoter against control promoter), 48 h; screened at 20 nM (by protocol)
# Summary of the method: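 Genome-wide siRNA screen (Ambion v4.1, three siRNAs per gene, 20 nM final, RNAiMax) in Ewing sarcoma TC32 cells carrying NR0B1-promoter or CMV-promoter luciferase; OneGlo luciferase read 48 h post-transfection. Data normalized, z-score-MAD transformed and seed-adjusted.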
row,Sequence,seed-corrected z-score
1,UGGGUGAUAAGAAAAACAG against CD40LG,-0.837
2,UUGCUCACAAUAAAAUAGC against GPR89A,-0.56
3,UUCCUUUCCACUGCCGUGU against CHRAC1,0.0577
4,ACAGUUGCCCUUGUCCUGG against LOC440292,-3.34
5,UUUCUUAGGGAACCAGUUG against TAGLN2,-0.282
6,UCAACAUUAGGUUUCUUAG against TAF9B,0.431
7,AACAGCUCUCUGGUAAGCG against RPS23P8,-0.758
8,UCGAUGAACAACCAUAUGC against PRKAA2,0.499
9,UAUGUAGCAAAUCACAGUA against TMEM39A,0.421
10,UGAGGGUUGAGUGUAAGUC against FUK,-0.673
11,UGUUUGAUCUGUAAAAUGG against C15orf32,-1.58
12,UGAAGAUCCAGCAAGUAUC against 6-Mar,0.65
13,UACAUGAGCCUUGAUCUGG against FAU,1.08
14,GAUUUCUUCAGGUGCUCCU against PDLIM7,-0.372
15,UGUCUUCGAUGUUUCAUCG against DOK6,-2.6
16,UUAGUCCAGAGGUUUCAUC against PCAT18,-0.77
17,UGGGAUGAGAGACUCCUCC against C6orf25,-0.121
18,UUGGGCACAUGCUCUAAGG against SUN2,1.57
19,UGAGUACCCAUGGUUGGAG against KY,-1.24
20,UCAUGUGGCAUUUCUGGGA against LOC642852,-2.43
21,AUGAUGUUCACGAUGAUGG against SYT7,-2.72
22,UUCUUUCUGAGUCUGGUUA against RPL35,-3.01

row,Sequence,seed-corrected z-score
1,UUCAUUAUCGAUUUUUGCC against CYB5R2,-0.288
2,UUCGACCCAAGGUUUGUGC against DBF4,0.865
3,AAACCUUCCAUUGUUGAGG against ACADVL,0.629
4,AAUGCUUUUAAUGCUCUUC against CARHSP1,-0.968
5,UUAUCUUGCAGCAAAGCAC against LYZ,-1.35
6,UUAGUCUCAGCAUCGGCUC against KIAA1210,-0.103
7,UUGUCUCUCACUCAGAUUG against HOXB9,0.619
8,UGAUCUACCUGCUUGUGCC against USP17L9P,-0.147
9,AAACUGUGCAAAAGUCUCU against APCDD1L-AS1,-0.722
10,UUCGAGUGAAGACAGAAUC against ZNF318,-2.15
11,AAUCUUCCCAUUCUCGUCC against NAA10,0.136
12,UAAGAUAUCUGACCACUAG against ZNF620,0.641
13,AAACCUAUUAGUGAGAACA against TRIML1,-0.116
14,AAAGGUGCAGAAGUUCUGU against LOC646484,-1.37
15,UAGGCGACGCCCUUUUUCU against H3.X,-0.0707
16,UUUCCCAUCCUUAAAGAGC against PTGS1,-0.201
17,UUCUGGUUUGUUUUCAGGC against BAG3,-2.98
18,UUGACAAAAGUGAGGAUCG against LGALS14,0.5
19,UUAGUUAUAACAUAUGACU against LINC00900,-0.697
20,UAGCCGACAAAACAACAUC against HEATR1,-0.424
21,UCCAGUUGUUCAAUCAUGG against CNTROB,-2.47
22,UACUAGAUGUGGUGCAUCC against RPS6KA3,0.496

row,Sequence,seed-corrected z-score
1,AAAGGGAUGCUCCAAGCGC against NME3,0.482
2,UCUGUUUCCAUUGCGUUCU against FLJ41278,-0.527
3,AUGGUAGCGGAAGAAAUUC against TMEM205,-2.26
4,AUAGAUCUUUAUAUAAGCC against ATL1,-0.744
5,UUUGUGCAUGCUGUCGUUC against TNIP2,-0.335
6,UAGGUAAAUAGCCUCGUGC against CEACAM19,0.0325
7,UAUCAUAUUUAAGAGACUG against TSSC1,0.912
8,AUCGUAACAAGAAAGUUCC against RNF17,1.39
9,UCUCAUCCAGGUACCAGCC against FTCD,-0.292
10,UCAUAGUCCGCGAUCACCU against EDF1,-0.388
11,UCUGGUGGGACUGGUGUUG against ZNF574,-3.85
12,UCUUUGCUAGGUAAAAAGC against PRUNE,1.32
13,UUAGAAUCGACCGGCAUUC against KIT,0.106
14,UUCGCUGUCACUGUGGUUG against FAM134C,-1.48
15,UUCCUGCUGCGUACACUUC against KCNAB3,-0.0212
16,UCCAGUUUUCGGAUCUUCC against MRPL40,-2.5
17,UUUGCGAUGUUCCUCUUCC against GOLIM4,0.684
18,UAUUUCACAACAGGCACCG against MYO1C,-2.29
19,UUCUGGAGUAGCAAGCUAC against POLR2D,-2.24
20,UGAUGUACUCCACUGAUGC against TFEC,-0.552
21,UACUAGAGCAGUGUCUGAG against DNPH1,0.502
22,UGUGAAAGAGGCGAAAUGC against ELAC1,0.216
